Experimental data reported in PubChem BioAssay AID1224921 (Broad Institute, 2016).
The campaign covered roughly 1,400 compounds. About 350 (25%) were called active. About 2% were inconclusive and are not listed. How the calls were made is not given here. A selection follows. Entries with a potency or affinity are not part of this list.

Assay: inhibitors of Clostridioides difficile proliferation – 4-point retest, confirmation (AID 1224921);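 further: plate controls were DMSO wells for no effect and levofloxacin 16 µg/mL wells for full effect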
Settings: Clostridioides difficile clinical isolate growth, OD600, 24 h, stronger effect = lower value; at 30 µM unless noted

Max activity, inactive:
CCC(CO)Oc1cc(NCc2ccccc2)c2ncn(C(C)C)c2c1 (stereo not drawn) -5.47% [at 8 µM]
CCS(=O)(=O)Nc1ccc2c(c1)C(=O)N(C)C[C@H](OC)[C@H](C)CN(CC1CCCC1)[C@@H](C)CO2 11.3%
CC(C)=CCN(C(=O)C#Cc1ccccc1)[C@H](CO)c1ccccc1 14.2% [at 1.95 µM]
C[C@H](CO)N1C[C@H](C)[C@H](CN(C)Cc2ccc(C(F)(F)F)cc2)OCCCC[C@H](C)Oc2ccc(NS(C)(=O)=O)cc2C1=O 5.77% [at 1.95 µM]
CCCC#Cc1ccc2c(c1)O[C@@H](CN(C)Cc1ccncc1)[C@H](C)CN([C@@H](C)CO)S2(=O)=O -9.09% [at 1.95 µM]
CO[C@@H]1CN(C)C(=O)c2ccc(NC(=O)c3nc4ccccc4s3)cc2OC[C@H](C)N(Cc2cccnc2)C[C@H]1C 25.4%
CCCC(O)C#Cc1cnc2c(c1)C(=O)N([C@H](C)CO)C[C@H](C)[C@H](CN(C)Cc1ccncc1)O2 (stereo partly drawn) 12%
C[C@H](CO)N1C[C@H](C)[C@H](CN(C)C(=O)c2cccc(F)c2)Oc2ncc(C3=CCCCC3)cc2C1=O -6.68% [at 8 µM]
C[C@@H]1CN([C@H](C)CO)C(=O)c2c(c3ccccc3n2C)-c2ccccc2CO[C@@H]1CN(C)S(=O)(=O)CC(F)(F)F 28.3%
Cc1ccccc1S(=O)(=O)NCC[C@@H]1CC[C@@H](NC(=O)Nc2cccc(Cl)c2)[C@@H](CO)O1 23.9%
C[C@H]1CN([C@@H](C)CO)C(=O)Cc2cc(NS(C)(=O)=O)ccc2O[C@@H]1CN(C)Cc1ccccc1 11.3%
COCC(=O)Nc1ccc2c(c1)OC[C@@H](C)N(Cc1cncnc1)C[C@H](C)[C@@H](OC)CN(C)C2=O -8.05% [at 1.95 µM]
C[C@H](CO)N1C[C@H](C)[C@H](CN(C)S(=O)(=O)c2ccsc2)OCc2ccccc2-c2ccccc2C1=O -12.1% [at 0.5 µM]
C[C@H](O)C#Cc1ccc2c(c1)O[C@H](CN(C)CC1CCCCC1)[C@H](C)CN([C@H](C)CO)S2(=O)=O 20.7%
C[C@H]1CN([C@@H](C)CO)C(=O)c2cc(NC(=O)Cc3ccccc3)ccc2O[C@@H]1CN(C)C(=O)Nc1ccccc1 -13.4% [at 0.5 µM]
C[C@H](NC(=O)C[C@H]1C=C[C@@H](NC(=O)CN2CCOCC2)[C@H](CO)O1)c1ccccc1 -8.28% [at 8 µM]
C/C=C/c1cnc2c(c1)C(=O)N([C@H](C)CO)C[C@@H](C)[C@@H](CN(C)Cc1ccc(F)cc1)O2 -15% [at 0.5 µM]
COc1ccccc1S(=O)(=O)N[C@H]1C=C[C@@H](CC(=O)N2CCCCC2)O[C@@H]1CO -9.97% [at 8 µM]
CO[C@@H]1CN(C)C(=O)c2ccc(NC(=O)c3ccccc3F)cc2OC[C@H](C)N(CC2CC2)C[C@@H]1C -12.3% [at 8 µM]
CCCC#Cc1ccc2c(c1)O[C@H](CN(C)Cc1cccnc1)[C@@H](C)CN([C@@H](C)CO)S2(=O)=O 13.7% [at 8 µM]
CCCNC(=O)N1C[C@H](C)[C@H](OC)CN(C)C(=O)c2cc(NC(C)=O)ccc2OC[C@H]1C 4.83% [at 8 µM]
CC(=O)N(C)C[C@@H]1Oc2ncc(C#Cc3ccc(F)cc3)cc2C(=O)N([C@@H](C)CO)C[C@@H]1C 32.1%
C/C=C/c1ccc2c(c1)O[C@H](CN(C)C(=O)Cc1ccncc1)[C@@H](C)CN([C@H](C)CO)S2(=O)=O -10.9% [at 8 µM]
CCCN1C[C@@H](C)[C@@H](OC)CN(C)C(=O)c2cc(NC(=O)c3cccc(OC)c3)ccc2OC[C@@H]1C -16.1% [at 1.95 µM]
COc1ccccc1C#Cc1ccc2c(c1)O[C@H](CN(C)Cc1cccnc1)[C@H](C)CN([C@@H](C)CO)S2(=O)=O 25.3%
Cc1ccccc1-c1ccc2c(c1)O[C@@H](CN(C)Cc1ccncc1)[C@@H](C)CN([C@H](C)CO)S2(=O)=O 49.5%
CO[C@H]1CN(C)C(=O)c2ccc(NC(=O)C3CC3)cc2OC[C@H](C)N(Cc2cncnc2)C[C@H]1C -10.1% [at 1.95 µM]
CO[C@H]1CN(C)C(=O)c2ccc(NC(=O)Nc3ccccc3)cc2OC[C@@H](C)NC[C@H]1C -11.9%
CO[C@H]1CN(C)C(=O)c2ccc(NC(=O)Nc3ccccc3)cc2OC[C@H](C)NC[C@H]1C -20.9% [at 8 µM]
CO[C@@H]1CN(C)C(=O)c2ccc(NC(=O)c3nc4ccccc4s3)cc2OC[C@H](C)N(Cc2ccncc2)C[C@@H]1C 26.2%
CO[C@@H]1CN(C)C(=O)c2ccc(NC(=O)Nc3ccccc3)cc2OC[C@H](C)NC[C@@H]1C -13.5% [at 8 µM]
CO[C@@H]1CN(C)C(=O)c2ccc(NC(=O)c3nc4ccccc4s3)cc2OC[C@@H](C)N(Cc2ccncc2)C[C@@H]1C 23.4%
CO[C@@H]1CN(C)C(=O)c2ccc(NC(=O)Nc3ccccc3)cc2OC[C@H](C)NC[C@H]1C -11.5% [at 0.5 µM]
COc1ccccc1S(=O)(=O)N[C@H]1C=C[C@H](CC(=O)N2CCCCC2)O[C@@H]1CO -11.2% [at 1.95 µM]
C[C@H](NC(=O)C[C@@H]1C[C@@H]2c3cc(NC(=O)NC4CCCCC4)ccc3O[C@@H]2[C@@H](CO)O1)c1ccccc1 6.02% [at 8 µM]
CO[C@H]1CN(C)C(=O)c2cc(NC(=O)c3cc(C)on3)ccc2OC[C@H](C)N(C(C)=O)C[C@H]1C -7.95% [at 1.95 µM]
O=C(C[C@@H]1C[C@@H]2c3cc(NC(=O)Nc4ccc(C(F)(F)F)cc4)ccc3O[C@@H]2[C@@H](CO)O1)NCC1CC1 20.8% [at 35 µM]
CC(C)[C@@H](C)NC(=O)N(C)C[C@@H]1OCc2ccccc2-c2ccccc2C(=O)N([C@H](C)CO)C[C@H]1C 47.6% [at 35 µM]
